Experimental data as given in PubChem BioAssay AID624115 (Johns Hopkins Ion Channel Center, 2012).
Among all 4,000 compounds or so, about 350 (8.8%) were called active.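 The calls were made as follows: active = calcium fluorescence ratio at least three times the spread of buffer wells, meaning a non-specific response in parental cells; inactive = the rest.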 A selection follows.

Test: nonspecific Ca2+ signal without MrgX1 expression – cell-based, Fluo-4 calcium flux, duplicate, agonist mode, counter-screen for MrgX1 agonist project, primary screen (AID 624115)
Conditions: parental HEK293, Fluo-4 calcium fluorescence (FDSS), at 10 µM; active compounds read high

SMILES	fluorescence ratio F(max-min)/F0
O=C(Oc1ccc(C(=S)N2CCOCC2)cc1)c1ccc(F)cc1	inactive
O=C(Nc1nnc(-c2ccccc2)o1)c1cc(-c2cccs2)nc2ccccc12	inactive
Cc1ccc2nc(-c3ccc(NC(=O)c4cccnc4)cc3)oc2c1	inactive
COC(=O)c1ccc(C2C3=C(Nc4nnnn42)c2ccccc2OC3)cc1 (stereo not given)	inactive
Cc1nc(C)c(-c2csc(NCCc3ccccc3)n2)s1	51.5 (active)
CCOc1ccccc1C1CC(c2ccc(Cl)cc2)Nc2nc(N)nn21 (stereo not given)	inactive
CCc1cc(=O)oc2cc(C)cc(OCC(=O)N3CCC[C@@H]3C(=O)O)c12	inactive
FC(F)Oc1ccc(NC(=S)NCc2ccco2)cc1Cl	inactive
c1ccc(-c2[nH]ncc2-c2nc3ccccc3[nH]2)cc1	inactive
C=CCSc1nc(Cc2ccc(Cl)cc2)nc2ccccc12	inactive
CCc1ccc2nc3sc(C(=O)Nc4nnc(CC)s4)c(N)c3cc2c1	47 (active)
COc1ccc(C(=O)NC(=S)NNC(=O)c2c(-c3ccccc3)noc2C)cc1	108 (active)
COc1ccc(NC(=O)c2cc(-c3ccc(C)o3)nc3ccccc23)cc1	inactive
COC(=O)Cn1c(O)c(N=NC(=O)OC)c2ccccc21	inactive
CC(C)CC(=O)N/C(N)=N/c1nc2ccccc2s1	inactive
Cc1ccc(CS(=O)(=O)c2ncc(Cl)c(C(=O)Nc3nnc(C)s3)n2)cc1	inactive
O=C1Cc2ccccc2Sc2ccc(Cl)cc21	inactive
Cc1nc(N2CCN(c3ccccn3)CC2)c2c(C)c(C(=O)Nc3ccc(F)c(Cl)c3)sc2n1	inactive
COCCNC(=O)Nc1ccc2nc(-c3ccco3)c(-c3ccco3)nc2c1	49.8 (active)
CCN(CC)c1ccc(C2C3CCCCC3(O)CCN2CC(=O)Nc2ccccc2)cc1 (stereo not given)	inactive
CCN(CC)c1ccc2oc(=O)c(C)nc2c1	inactive
COc1ccc(S(=O)(=O)N2CCOCC2)c(C)c1C	inactive

SMILES	fluorescence ratio F(max-min)/F0
Cc1ccc2nc(-c3ccc(NC(=O)CN(C)S(=O)(=O)c4ccccc4)cc3)sc2c1	inactive
CCOc1ccc(C2=CC(c3ccccc3)n3ncnc3N2)cc1 (stereo not given)	inactive
CCS(=O)(=O)c1ccc2c(c1)N(S(=O)(=O)c1ccccc1)CC(C(=O)O)O2 (stereo not given)	inactive
Nc1cc(OC(=O)c2ccccc2Br)nn1S(=O)(=O)c1ccccc1	inactive
CN1C(CC(=O)Nc2ccc(Br)cc2)c2ccccc2CC1(C)C (stereo not given)	inactive
Cc1ccc(S(=O)(=O)N(C)c2nc3ccccc3n3c(C(C)C)nnc23)cc1	inactive
CCOc1ccc(NC(=O)N2CC=C(n3c(=O)[nH]c4ccccc43)CC2)cc1	inactive
COc1ccc(C(=O)NC(=S)NC2CCCCC2)cc1	inactive
CCOC(=O)c1c(C)[nH]c(=S)c(C#N)c1-c1ccccc1	inactive
COc1cc(C2/C(=C(\O)c3ccc4c(c3)CC(C)O4)C(=O)C(=O)N2Cc2ccco2)ccc1O (stereo not given)	inactive
O=C(NC1CCCCC1)C1c2ccccc2C(=O)N1Cc1ccco1 (stereo not given)	inactive
O=C(CSc1nncn1-c1cccnc1)N1CCOCC1	inactive
CCCc1nc2c(c(=O)c3ccccc3n2C)c(=O)n1C1CCCCCC1	inactive
CCN(c1cccc(C)c1)S(=O)(=O)c1ccc(-c2coc(C)n2)cc1	inactive
CN(c1cccc(NC(=O)Nc2ccc(Cl)cc2)c1)S(C)(=O)=O	inactive
COc1cccc(CNC(=O)C2CCN(S(=O)(=O)c3cccc4cccnc34)CC2)c1	inactive
Clc1ccc(-c2nc3ccccn3c2CN2CCSCC2)cc1	inactive
O=C(Nc1ccccc1N1CCOCC1)c1csc2c1CCCC2	inactive
Cc1ccc2cc(/C=N/Nc3ccc(C(=O)O)cc3)c(Cl)nc2c1	inactive
COCCNC(=O)C1CCN(S(=O)(=O)c2ccc3c(c2)OCCO3)CC1	inactive
N#CC1=C(N)Oc2c(sc3ccccc23)C1c1ccco1 (stereo not given)	inactive
Cc1nccn1CCC1CCCCN1C(=O)CCc1nnc(-c2ccsc2)o1 (stereo not given)	inactive

SMILES	fluorescence ratio F(max-min)/F0
CCCCCCCCCCOC(=O)Cn1c(COc2ccc(C)cc2)[n+](C)c2ccccc21	inactive
CC(C)OCCCNc1ncnc2c1[nH]c1ccc(F)cc12	inactive
C(=N\n1cnnc1)/c1cccnc1	inactive
Cc1nn(-c2ccccc2)c(C)c1NC(=O)COc1ccc(Cl)cc1Cl	inactive
Cc1cccc(Cn2cnc3c(N)c(C)c(C)cc32)c1	inactive
OCc1ccc(OCCCOc2cccc3cccnc23)cc1	inactive
O=C(Nc1ccc(Cl)cc1)Nc1ccc(Oc2cccnc2)nc1	inactive
CCOC(=O)c1[nH]c2ccc(C)cc2c1N=C(C)N(C)C	46.4 (active)
O=C1C(=O)N(CC2COc3ccccc3O2)c2ccccc21 (stereo not given)	64.3 (active)
Cc1cc2ncn(CCCCOc3ccccc3)c2cc1C	inactive
C=CCNC(=O)c1csc(-c2ccccc2)n1	inactive
COc1ccc([N+](=O)[O-])cc1NC(=O)COC(=O)/C=C/c1ccco1	inactive
Cc1ccc(C(=O)COC(=O)CCN2C(=O)C3C4CC(C(Br)C4Br)C3C2=O)cc1 (stereo not given)	inactive
Cc1c(C(=O)N2CCN(c3ccc(F)cc3)CC2)oc2c1C(=O)CCC2	inactive
O=S(=O)(c1ccc2ccccc2c1)N1CCN(S(=O)(=O)N2CCOCC2)CC1	inactive
FC(F)(F)c1cc(-c2cccs2)nc(NCc2ccco2)n1	inactive
CCOC(=O)C1=C(O)CSC1=Nc1cccc(Cl)c1	inactive
O=C(CCN1CCc2ccccc2C(O)(c2ccccc2)C1)c1ccc2c(c1)OCCO2 (stereo not given)	inactive
COC(=O)c1sccc1NS(=O)(=O)c1ccc(F)cc1F	inactive
COc1cccc(-c2cnc(OC(C)(C)C)nc2OC(C)(C)C)c1	inactive
OCCn1c(-c2ccccc2)csc1=Nc1ccccc1	inactive
COC(=O)c1c(NC(=O)CN(c2ccc(C)c(C)c2)S(C)(=O)=O)sc2c1CCCC2	inactive

SMILES	fluorescence ratio F(max-min)/F0
CC(C)(C)Nc1c(-c2cccs2)nc2ccccn12	inactive
Fc1cccc(Cl)c1COc1ccc(-c2nnco2)cc1	inactive
O=C(Nc1cccc(Cl)c1)c1cncn1-c1ccc(F)cc1	inactive
COC(=O)c1ccc(COC(=O)C2CCN(S(=O)(=O)c3c(Cl)cccc3Cl)CC2)o1	inactive
Cc1ccc2c(c1)c1ncnc(N3CCc4ccccc4C3)c1n2C	inactive
COc1cc(CCC(=O)Nc2ccncc2Cl)cc(OC)c1OC	inactive
COc1ccc(-n2c(SCC(=O)NCc3ccco3)nnc2-c2c[nH]c3ccccc23)cc1	inactive
CC1CCN(S(=O)(=O)c2nnc(NC(=O)COc3ccccc3F)s2)CC1	inactive
COc1ccccc1N(CC(=O)N1CCCCC1)S(=O)(=O)c1ccccc1	78.4 (active)
CCCCC(=O)Nc1ccc2c(c1)C(=O)NC2=O	inactive
O=C(CSc1c2c(nc3ccc(Cl)cc13)CCCC2)NCc1ccco1	inactive
Cc1ccnc(NC(=O)C(C)N2C(=O)c3ccccc3C2=O)c1 (stereo not given)	inactive
Cc1ccc(Cc2cnc(N)s2)o1	inactive
O=C(CSc1ncccn1)NC(=O)NCc1ccccc1	inactive
CC(C)CNc1ncnc2c1cnn2Cc1ccc(Cl)cc1	inactive
O=C(Nc1ccccc1)c1nnsc1S(=O)(=O)c1ccc(Cl)cc1	inactive
Cc1ccc(Nc2nc(-c3ccc(O)cc3O)cs2)nc1	inactive
CC(C)(C)n1c(=O)[nH]c2c(c1=O)CCC2	inactive
CC(Oc1ccc2ccccc2c1)C(=O)NNC(=S)NC(=O)c1ccco1 (stereo not given)	inactive
CCC(C)Sc1nc(C)nc2c1c(=O)n(C)c(=O)n2C (stereo not given)	inactive
Cc1nc2ccccc2cc1OCc1ccc(F)cc1	45.3 (active)
Cc1ccc(NC2(C#N)C(=O)Nc3ccccc32)cc1 (stereo not given)	inactive

SMILES	fluorescence ratio F(max-min)/F0
CC(=O)N1c2ccc(S(=O)(=O)N3CCCC(C(=O)Nc4cccc(Cl)c4)C3)cc2CC1C (stereo not given)	inactive
Cc1cc2oc3ccc(NCCC4CCCN4C)cc3c(=O)c2cc1C (stereo not given)	95.1 (active)
O=C(CC(O)(C(F)(F)F)C(F)(F)F)Nc1ccc(Cl)c(Cl)c1	45.3 (active)
CCCc1[nH]nc2c1C(c1ccc(Br)s1)C(C#N)=C(N)O2 (stereo not given)	inactive
CCOc1cc(-c2conc2N)cc(OCC)c1OCC	inactive
Cc1ccc(OC(=O)c2cc3ccccc3o2)cc1	inactive
CCc1nnc(NC(=O)CSc2nc3c(c(=O)n2-c2ccccc2OC)SCC3)s1	inactive
CCOC(=O)c1c(NC(=O)CNC2CCCc3ccccc32)sc(C(N)=O)c1C (stereo not given)	inactive
COc1cc(C)c(C)cc1S(=O)(=O)N1CCCc2ccccc21	inactive
CC1(C)CC2CC(C)(CN2c2ncnc3ccc(Br)cc23)C1 (stereo not given)	inactive
CCOC(=O)C1=C(O)/C(=C/c2cc(C)n(-c3ccccc3)c2C)N=C1C	inactive
COc1cc2c(cc1O)C(SC)=NC(C)(C)C2	inactive
CCOC(=O)CNC(=O)CSc1nc2cccnc2n1CC	inactive
CC1(C(=O)O)CCC(C(=O)Nc2ccc(Cl)c(Cl)c2)C1(C)C (stereo not given)	47.3 (active)
CCOCc1nnc(NC(=O)CCC2CCCCC2)s1	inactive
CCOc1ccc2nc(/N=C/c3nc(-c4ccccc4)oc3O)sc2c1	114 (active)
COc1ccc(C(=O)NC(=S)NNC(=O)CCc2ccccc2)cc1	101 (active)
O=C1C(Cc2ccc(O)cc2)NC(=S)N1Cc1ccccc1 (stereo not given)	inactive
O=C(c1ccc(OC2CCN(C(=O)c3cccnc3)CC2)cc1)N1CCCCCC1	inactive
CCc1ccc(N(CC(=O)Nc2sc3c(c2C(=O)OC)CCCC3)S(C)(=O)=O)cc1	inactive
Cc1nn(C(=O)c2ccoc2C)c(N)c1-c1ccccc1	inactive
Cc1cccc(-n2c(Cc3cc(=O)[nH]c(=O)[nH]3)nnc2SC(C)C)c1	inactive
